Data on 38 compounds can be found in PubChem BioAssay AID2158 (National Center for Advancing Translational Sciences (NCATS), 2009).

Several values for one entry are separate records, joined by “and”; a condition that tells them apart may be missing. Equal entries are not always repeated. Records with an inconclusive call do not appear. Unmarked numbers belong to inactive results. Activity calls are given as the source filed them. The call rests on the fitted dose curve; in most records, active means well fitted inhibition curve with a large enough effect; inconclusive means small, poorly fitted or top-dose-only effect; inactive means no such curve, though single readings can be large or run the other way.
Potency means the concentration at half of the fitted maximal effect.

In this experiment the target is Cruzipain (Trypanosoma cruzi) (UniProt P25779). In words: Confirmation qHTS Assay for Inhibitors of Cruzain. Further: nearly all actives have a fitted effect of over 40% in size.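 On activity change, negative = inhibition: plate controls were uninhibited enzyme control for no effect and buffer wells lacking enzyme for full effect.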 Conditions: purified cruzain, Z-FR-AMC fluorescence, 0.01% Triton. The method, boiled down: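 Reaction progress from the 60 s rise in AMC fluorescence (ex 360, em 450 nm) after adding 2 uM Z-FR-AMC. Before this, 1.5 nM cruzain sat 15 min at room temperature with compound in pH 5.5 acetate buffer with 5 mM DTT and 0.01% Triton X-100.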
Chain of Cruzipain (Trypanosoma cruzi) (P25779 123-467 limits assumed): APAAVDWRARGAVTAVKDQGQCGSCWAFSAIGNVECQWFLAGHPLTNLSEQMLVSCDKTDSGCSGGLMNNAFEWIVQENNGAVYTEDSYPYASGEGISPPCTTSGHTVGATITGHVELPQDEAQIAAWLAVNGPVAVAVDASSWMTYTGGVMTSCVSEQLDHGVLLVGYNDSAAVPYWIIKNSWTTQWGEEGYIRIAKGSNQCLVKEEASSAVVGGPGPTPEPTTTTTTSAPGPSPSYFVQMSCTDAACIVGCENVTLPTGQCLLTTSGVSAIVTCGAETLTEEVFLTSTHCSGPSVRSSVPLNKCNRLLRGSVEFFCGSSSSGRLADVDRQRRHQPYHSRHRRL
On to `CCc1ccc(OCCCn2c(CCNC(=O)C3CCCCC3)nc3ccccc32)cc1`, for which the Potency is 1.41 µM (active).

Regarding `O=C(COC(=O)CNS(=O)(=O)c1ccc(F)c(F)c1F)Nc1ccc(OC(F)F)cc1`, the activity change, negative = inhibition was -11.4%.

On to `O=[N+]([O-])c1ccccc1S(=O)(=O)NCC1CCC(CNCC2CCc3ccccc3C2)CC1` (stereo not drawn), for which the activity change, negative = inhibition was -5.24%.

Regarding `Cc1ccc(S(=O)(=O)NC(N)=NCCC[C@@H](NC(=O)CNC(=O)c2ccccc2)C(=O)Nc2cc(C(F)(F)F)ccc2Cl)cc1`, the activity change, negative = inhibition was -20%.

For `COc1ccc2[nH]c(=O)c(CN(Cc3nnnn3Cc3ccco3)C3CCCCC3)cc2c1`, the Potency is 14.1 µM (active).

In the case of `C=CC(=O)c1ccc2ccccc2c1`, the Potency is 25.1 µM (active).

For the compound `O=C(Cn1c2ccccc2c(=O)c2ccccc21)Nc1cccc(F)c1`, the activity change, negative = inhibition was -8.37%.

Take `Cc1ccc2[nH]c(=O)c(CN(Cc3ccco3)Cc3nnnn3Cc3ccccc3)cc2c1`: the activity change, negative = inhibition was -13.8%.

In the case of `N#Cc1nc(NCC(F)F)nc(Nc2cc(F)cc(F)c2)n1`, the Potency was 0.0251 µM (active).

On to `O=C(COC(=O)CNC(=O)C1CCCCC1)Nc1ccc2ccccc2c1`, for which the Potency is 12.6 µM (active).

As to `O=C(CNC(=O)C1CCCCC1)OCC(=O)c1ccc(-c2ccccc2)cc1`, the Potency is 1.58 µM (active).

Regarding `CC1CCCN(c2ccc(C(=O)OCC(=O)N3c4ccccc4Sc4ccccc43)cc2[N+](=O)[O-])C1` (stereo not drawn), the activity change, negative = inhibition was -7.68%.

For the compound `O=C(Cn1cc(CNC(=O)C2CCCCC2)nn1)Nc1cc(C(F)(F)F)ccc1Cl`, the activity change, negative = inhibition was 0.597%.

Take `O=C(Cc1ccccc1)NCC(=O)OCC(=O)c1cccc2ccccc12`: the Potency is 25.1 µM (active).

For `O=C(NNC(=O)c1nc2ccccc2[nH]1)OCc1ccccc1`, the activity change, negative = inhibition is -7.65%.

For `CCOC(=O)CNc1nc(C#N)nc(N2CCOCC2)n1`, the Potency is 4.47 µM (active) and 6.31 µM (active).

In the case of `CC(C)CC(=O)OC1C(N2CCOCC2)c2c(ccc(/C=C/C(=O)N3CCOCC3)c2O)OC1(C)C` (stereo not drawn), the activity change, negative = inhibition is -26%.

Take `COc1ccc(/C=C/C(=O)Nc2ccc(-n3nncc3-c3ccc(Br)cc3)cc2)cc1OC`: the Potency was 12.6 µM (active).

As to `C(/Oc1ccccc1)=C1\Nn2c(nnc2-c2cc(-c3ccccc3)n[nH]2)S1`, the activity change, negative = inhibition is -9.74% and -7.34%.

Turning to `CCCn1c2ccc(F)cc2c2nnc(SCCN3CCCCC3)nc21`, the Potency is 12.6 µM (active).

Regarding `O=C(CNC(=O)Cc1ccccc1)NCC(=O)OCC(=O)c1cccc2ccccc12`, the activity change, negative = inhibition is -13%.

For `CCCCNc1nc(C#N)nc(Nc2ccccc2)n1`, the Potency was 0.891 µM (active).

On to `C=CC(C)(C)c1[nH]c2ccccc2c1C1=C(O)C(=O)C(c2c[nH]c3c(CC=C(C)C)cccc23)=C(O)C1=O`, for which the Potency was 25.1 µM (active).

Turning to `Cc1ccccc1OCC(=O)NCC(=O)OCC(=O)c1ccc(-c2ccccc2)cc1`, the activity change, negative = inhibition is -15.9%.

Regarding `NC(=S)N/N=C\c1ccc(-c2cccc(Cl)c2Cl)o1`, the Potency is 1 µM (active).

`CCc1ccc2[nH]c(=O)c(CN(Cc3ccccc3)Cc3nnnn3C(C)(C)C)cc2c1`: the activity change, negative = inhibition is -22.1%.

Turning to `CC(C)C[C@H](N)c1nnc(S(=O)(=O)Cc2ccc(F)cc2)o1`, the activity change, negative = inhibition is -25.7%.

As for `Cc1ccc(SCCC(=O)OCC(=O)Nc2ncc(Cl)cc2Cl)cc1`, the activity change, negative = inhibition was -19.6%.

For the compound `O=C(Cn1cc(CNCc2ccccc2)nn1)Nc1cc(C(F)(F)F)ccc1Cl`, the activity change, negative = inhibition is 3.4%.

Turning to `COC(=O)CCC(C)C1CCC2C3CC[C@H]4CC(O)CC[C@@]4(C)C3CC(O)[C@]12C` (stereo partly drawn), the activity change, negative = inhibition was -8.27%.

As to `CC(=O)Nc1ccc(/C=C/C(=O)c2ccc(-n3nncc3-c3ccccc3)cc2)cc1`, the activity change, negative = inhibition was 31.4%.

As to `O=C(OCN1C(=O)c2ccccc2C1=O)/C(=C\c1ccco1)NC(=O)c1ccccc1`, the Potency is 1.12 µM (active).

With `CC(=O)n1cc(/C=C2/N=C(c3ccccc3)OC2=O)c2ccccc21`, the Potency is 0.794 µM (active).

In the case of `O=C(COC(=O)CNC(=O)c1ccccc1Cl)Nc1ccccc1Cl`, the Potency was 3.55 µM (active).

Regarding `CNc1nc(C#N)nc(Nc2ccccc2)n1`, the Potency is 1.26 µM (active).

Turning to `COc1ccc(-c2nc3c(=O)n(C)c(=O)nc-3n(C)n2)cc1`, the Potency is 1.26 µM (active).

For the compound `O=C(NCCCc1nc2ccccc2n1CCOc1ccccc1)C1CCCCC1`, the activity change, negative = inhibition was -11.7%.

Regarding `CNC(=O)c1ccc2nc(-c3cccc(C)c3)c(-c3cccc(C)c3)nc2c1`, the activity change, negative = inhibition is -24.1%.
